# Assay results reported in article PMC7862700, “An all-to-all approach to the identification of sequence-specific readers for epigenetic DNA modifications on cytosine”.
# Tests used:
# Assay in all cases: DAPPL (digital affinity profiling via proximity ligation, sequencing); 10 mM Tris-HCl pH 7.5, 50 mM NaCl, 1 mM DTT, 4% glycerol, room temperature, 30 min; GST-TFs on glutathione beads, 16-mer random dsDNA library, 0.1% formaldehyde crosslink after washing; high values mean tight binding
# FEV = target: T1, FEV (Homo sapiens, UniProt Q99581 1-238); conditions: protein: recombinant; tags: N-terminal GST; dsDNA, one strand shown
# T1 sequence: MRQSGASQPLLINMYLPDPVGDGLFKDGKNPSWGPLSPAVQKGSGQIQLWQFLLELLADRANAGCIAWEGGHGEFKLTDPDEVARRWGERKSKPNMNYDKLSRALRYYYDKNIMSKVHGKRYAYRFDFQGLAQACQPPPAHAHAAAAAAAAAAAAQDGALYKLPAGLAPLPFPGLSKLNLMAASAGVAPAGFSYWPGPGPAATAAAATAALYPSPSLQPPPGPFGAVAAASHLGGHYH
# Summary of the method: (§1)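 In yeast, human transcription factors were expressed with a GST fusion, then pulled down on glutathione beads and given DNA barcodes. Pooled with a tag-only sample, they were exposed to 200 nmole of a 16-mer random double-stranded DNA library (Tris/NaCl/DTT/glycerol buffer, room temperature, 30 min), washed, crosslinked with 0.1% formaldehyde, proximity-ligated using BsaI/T4 ligase for 1 h at 37 °C, PCR-amplified and read on an Illumina NextSeq500. Each hexamer's frequency of reads for a factor, divided by the matching frequency for the tag-only sample, gives the binding signal.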
# ETV5 = ETV5 (Homo sapiens, UniProt P41161 1-510); conditions: protein: recombinant; tags: N-terminal GST; dsDNA, one strand shown
# Summary of the method: as §1
# HSF1 = HSF1 (Homo sapiens, UniProt Q00613 1-529); conditions: protein: recombinant; tags: N-terminal GST; chain copies: 3; dsDNA, one strand shown
# Summary of the method: as §1
# SPIC = target: T2, SPIC (Homo sapiens, UniProt Q8N5J4 1-248); conditions: protein: recombinant; tags: N-terminal GST; dsDNA, one strand shown
# T2 sequence: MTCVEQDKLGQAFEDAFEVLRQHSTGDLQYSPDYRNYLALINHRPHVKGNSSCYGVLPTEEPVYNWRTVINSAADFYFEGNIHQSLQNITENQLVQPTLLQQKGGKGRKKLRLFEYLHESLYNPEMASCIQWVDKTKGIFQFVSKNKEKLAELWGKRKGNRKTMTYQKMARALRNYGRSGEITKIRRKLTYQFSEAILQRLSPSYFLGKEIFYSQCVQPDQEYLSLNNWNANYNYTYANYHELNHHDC
# Summary of the method: as §1
# ELF4 = ELF4 (Homo sapiens, UniProt Q99607 1-663); conditions: protein: recombinant; tags: N-terminal GST; dsDNA, one strand shown
# Summary of the method: as §1
# ELK4 = target: T3, ELK4 (Homo sapiens, UniProt P28324-2 1-405); conditions: protein: recombinant; tags: N-terminal GST; dsDNA, one strand shown
# T3 sequence: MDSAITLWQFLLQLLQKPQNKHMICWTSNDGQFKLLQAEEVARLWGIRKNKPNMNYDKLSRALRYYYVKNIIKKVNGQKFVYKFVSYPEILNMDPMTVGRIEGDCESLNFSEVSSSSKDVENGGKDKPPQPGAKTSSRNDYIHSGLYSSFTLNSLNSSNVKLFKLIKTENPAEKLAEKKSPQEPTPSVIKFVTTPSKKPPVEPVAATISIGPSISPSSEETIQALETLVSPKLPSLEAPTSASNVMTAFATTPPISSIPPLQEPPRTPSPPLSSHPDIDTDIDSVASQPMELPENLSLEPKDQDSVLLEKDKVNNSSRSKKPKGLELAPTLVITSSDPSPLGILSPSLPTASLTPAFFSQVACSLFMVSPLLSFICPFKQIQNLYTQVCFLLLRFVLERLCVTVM
# Summary of the method: as §1
# ETV2 = target: T4, ETV2 (Homo sapiens, UniProt O00321 1-342); conditions: protein: recombinant; tags: N-terminal GST; dsDNA, one strand shown
# T4 sequence: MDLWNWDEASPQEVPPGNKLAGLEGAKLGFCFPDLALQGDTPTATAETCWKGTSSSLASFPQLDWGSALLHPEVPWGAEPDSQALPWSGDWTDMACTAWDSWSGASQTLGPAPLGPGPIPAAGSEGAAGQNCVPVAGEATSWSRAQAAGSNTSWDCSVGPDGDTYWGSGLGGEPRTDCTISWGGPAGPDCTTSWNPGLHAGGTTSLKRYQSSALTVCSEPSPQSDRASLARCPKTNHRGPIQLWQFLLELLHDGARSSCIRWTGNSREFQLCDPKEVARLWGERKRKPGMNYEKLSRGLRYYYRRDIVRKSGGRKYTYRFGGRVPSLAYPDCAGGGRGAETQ
# Summary of the method: as §1
# ELF3 = target: T5, ELF3 (Homo sapiens, UniProt P78545 1-371); conditions: protein: recombinant; tags: N-terminal GST; dsDNA, one strand shown
# T5 sequence: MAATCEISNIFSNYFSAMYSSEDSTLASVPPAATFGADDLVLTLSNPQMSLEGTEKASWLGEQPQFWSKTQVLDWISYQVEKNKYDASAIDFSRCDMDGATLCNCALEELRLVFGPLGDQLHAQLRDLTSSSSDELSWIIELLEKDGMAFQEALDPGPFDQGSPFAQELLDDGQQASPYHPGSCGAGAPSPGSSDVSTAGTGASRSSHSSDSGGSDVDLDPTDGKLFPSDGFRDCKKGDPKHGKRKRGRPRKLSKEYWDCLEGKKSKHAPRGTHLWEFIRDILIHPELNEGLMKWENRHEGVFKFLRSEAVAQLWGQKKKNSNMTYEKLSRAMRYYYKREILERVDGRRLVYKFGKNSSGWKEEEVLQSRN
# Summary of the method: as §1
# CRX = CRX (Homo sapiens, UniProt O43186 1-299); conditions: protein: recombinant; tags: N-terminal GST; dsDNA, one strand shown
# Summary of the method: as §1
# ETV1 = ETV1 (Homo sapiens, UniProt P50549 1-477); conditions: protein: recombinant; tags: N-terminal GST; dsDNA, one strand shown
# Summary of the method: as §1
# ERF = target: T6, ERF (Homo sapiens, UniProt P50548 1-548); conditions: protein: recombinant; tags: N-terminal GST; dsDNA, one strand shown
# T6 sequence: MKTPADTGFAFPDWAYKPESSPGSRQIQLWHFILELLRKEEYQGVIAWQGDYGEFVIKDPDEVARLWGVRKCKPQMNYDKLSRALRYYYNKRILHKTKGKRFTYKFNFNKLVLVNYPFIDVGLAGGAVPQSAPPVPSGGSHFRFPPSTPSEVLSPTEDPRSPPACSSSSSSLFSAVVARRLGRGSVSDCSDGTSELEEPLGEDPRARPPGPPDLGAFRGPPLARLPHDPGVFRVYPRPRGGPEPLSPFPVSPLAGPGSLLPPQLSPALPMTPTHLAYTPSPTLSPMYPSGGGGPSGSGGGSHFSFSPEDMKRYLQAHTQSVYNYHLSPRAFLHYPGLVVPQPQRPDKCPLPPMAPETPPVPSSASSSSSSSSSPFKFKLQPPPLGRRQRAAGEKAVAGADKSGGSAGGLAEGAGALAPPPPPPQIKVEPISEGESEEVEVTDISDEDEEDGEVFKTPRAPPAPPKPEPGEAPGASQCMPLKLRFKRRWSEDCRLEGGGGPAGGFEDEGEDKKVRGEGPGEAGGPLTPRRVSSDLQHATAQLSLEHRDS
# Summary of the method: as §1
# ETV3L = target: T7, ETV3L (Homo sapiens, UniProt Q6ZN32 1-361); conditions: protein: recombinant; tags: N-terminal GST; dsDNA, one strand shown
# T7 sequence: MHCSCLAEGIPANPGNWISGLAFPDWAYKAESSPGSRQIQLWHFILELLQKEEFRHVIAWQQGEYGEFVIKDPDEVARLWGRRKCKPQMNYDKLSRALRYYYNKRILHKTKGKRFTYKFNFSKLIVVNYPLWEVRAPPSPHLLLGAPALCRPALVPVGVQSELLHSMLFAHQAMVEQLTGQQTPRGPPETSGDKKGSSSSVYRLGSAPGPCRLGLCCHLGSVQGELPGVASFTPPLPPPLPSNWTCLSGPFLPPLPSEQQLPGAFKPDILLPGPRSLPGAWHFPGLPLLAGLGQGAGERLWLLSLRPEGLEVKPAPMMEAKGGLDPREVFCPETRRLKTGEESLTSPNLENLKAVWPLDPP
# Summary of the method: as §1
# ETS2 = target: T8, ETS2 (Homo sapiens, UniProt P15036 1-469); conditions: protein: recombinant; tags: N-terminal GST; dsDNA, one strand shown
# T8 sequence: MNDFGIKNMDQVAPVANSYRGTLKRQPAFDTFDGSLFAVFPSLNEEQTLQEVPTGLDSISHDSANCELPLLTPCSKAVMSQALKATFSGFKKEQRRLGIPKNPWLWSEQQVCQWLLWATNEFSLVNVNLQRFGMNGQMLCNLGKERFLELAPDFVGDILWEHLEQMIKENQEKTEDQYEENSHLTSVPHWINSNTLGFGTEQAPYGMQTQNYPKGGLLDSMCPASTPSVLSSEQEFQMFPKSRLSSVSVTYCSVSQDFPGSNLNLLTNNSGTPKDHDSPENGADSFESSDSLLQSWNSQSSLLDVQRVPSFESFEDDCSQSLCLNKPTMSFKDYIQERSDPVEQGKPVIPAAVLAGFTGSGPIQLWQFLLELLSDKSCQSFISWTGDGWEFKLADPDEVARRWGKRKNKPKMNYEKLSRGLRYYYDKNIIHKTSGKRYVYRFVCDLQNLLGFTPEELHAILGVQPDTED
# Summary of the method: as §1
# SPDEF = target: T9, SPDEF (Homo sapiens, UniProt O95238 1-335); conditions: protein: recombinant; tags: N-terminal GST; dsDNA, one strand shown
# T9 sequence: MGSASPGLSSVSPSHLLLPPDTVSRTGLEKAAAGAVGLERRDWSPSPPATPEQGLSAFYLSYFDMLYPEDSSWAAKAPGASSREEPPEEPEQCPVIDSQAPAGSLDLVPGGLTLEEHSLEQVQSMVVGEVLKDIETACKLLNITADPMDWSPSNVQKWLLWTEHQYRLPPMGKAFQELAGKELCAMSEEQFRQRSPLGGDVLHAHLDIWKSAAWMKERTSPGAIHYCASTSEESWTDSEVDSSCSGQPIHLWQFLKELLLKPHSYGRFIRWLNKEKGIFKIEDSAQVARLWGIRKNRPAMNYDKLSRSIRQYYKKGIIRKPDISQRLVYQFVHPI
# Summary of the method: as §1
# ETV7 = target: T10, ETV7 (Homo sapiens, UniProt Q9Y603 1-341); conditions: protein: recombinant; tags: N-terminal GST; dsDNA, one strand shown
# T10 sequence: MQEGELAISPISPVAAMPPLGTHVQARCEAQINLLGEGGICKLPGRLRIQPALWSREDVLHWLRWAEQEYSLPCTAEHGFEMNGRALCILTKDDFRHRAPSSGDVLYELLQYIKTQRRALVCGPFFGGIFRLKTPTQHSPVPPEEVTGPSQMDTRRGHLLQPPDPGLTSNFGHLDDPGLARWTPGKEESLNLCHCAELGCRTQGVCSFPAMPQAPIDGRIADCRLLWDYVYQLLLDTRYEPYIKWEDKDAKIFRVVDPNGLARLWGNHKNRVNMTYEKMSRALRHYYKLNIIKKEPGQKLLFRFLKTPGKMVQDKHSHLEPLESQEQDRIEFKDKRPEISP
# Summary of the method: as §1
# ELF5 = target: T11, ELF5 (Homo sapiens, UniProt Q9UKW6-2 1-255); conditions: protein: recombinant; tags: N-terminal GST; dsDNA, one strand shown
# T11 sequence: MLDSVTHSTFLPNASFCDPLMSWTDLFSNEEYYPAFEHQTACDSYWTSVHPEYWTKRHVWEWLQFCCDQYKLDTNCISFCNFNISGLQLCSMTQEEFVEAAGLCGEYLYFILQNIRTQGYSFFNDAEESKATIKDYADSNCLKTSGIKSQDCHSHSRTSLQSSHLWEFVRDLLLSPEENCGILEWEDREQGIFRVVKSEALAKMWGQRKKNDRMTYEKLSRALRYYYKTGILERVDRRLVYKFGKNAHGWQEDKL
# Summary of the method: as §1
# ETV3 = target: T12, ETV3 (Homo sapiens, UniProt P41162-2 1-143); conditions: protein: recombinant; tags: N-terminal GST; dsDNA, one strand shown
# T12 sequence: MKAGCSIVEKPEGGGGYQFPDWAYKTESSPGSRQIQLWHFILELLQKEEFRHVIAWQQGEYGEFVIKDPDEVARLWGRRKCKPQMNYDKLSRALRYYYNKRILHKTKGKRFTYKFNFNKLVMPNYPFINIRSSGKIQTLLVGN
# Summary of the method: as §1
# ETV6 = ETV6 (Homo sapiens, UniProt P41212 1-452); conditions: protein: recombinant; tags: N-terminal GST; dsDNA, one strand shown
# Summary of the method: as §1
# Chain of ETV6 (P41212 whole entry): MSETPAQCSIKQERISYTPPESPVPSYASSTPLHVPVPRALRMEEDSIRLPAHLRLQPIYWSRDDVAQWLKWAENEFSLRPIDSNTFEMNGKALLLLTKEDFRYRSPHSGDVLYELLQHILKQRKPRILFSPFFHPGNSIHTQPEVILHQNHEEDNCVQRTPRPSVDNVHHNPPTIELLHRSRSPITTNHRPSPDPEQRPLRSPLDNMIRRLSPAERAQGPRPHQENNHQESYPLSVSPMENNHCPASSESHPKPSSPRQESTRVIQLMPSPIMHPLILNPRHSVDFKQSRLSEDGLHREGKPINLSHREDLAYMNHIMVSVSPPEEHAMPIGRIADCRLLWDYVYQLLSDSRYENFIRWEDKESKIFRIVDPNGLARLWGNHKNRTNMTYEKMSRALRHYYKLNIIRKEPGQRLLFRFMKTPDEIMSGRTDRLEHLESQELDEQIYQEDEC
# Chain of ETV1 (P50549 whole entry): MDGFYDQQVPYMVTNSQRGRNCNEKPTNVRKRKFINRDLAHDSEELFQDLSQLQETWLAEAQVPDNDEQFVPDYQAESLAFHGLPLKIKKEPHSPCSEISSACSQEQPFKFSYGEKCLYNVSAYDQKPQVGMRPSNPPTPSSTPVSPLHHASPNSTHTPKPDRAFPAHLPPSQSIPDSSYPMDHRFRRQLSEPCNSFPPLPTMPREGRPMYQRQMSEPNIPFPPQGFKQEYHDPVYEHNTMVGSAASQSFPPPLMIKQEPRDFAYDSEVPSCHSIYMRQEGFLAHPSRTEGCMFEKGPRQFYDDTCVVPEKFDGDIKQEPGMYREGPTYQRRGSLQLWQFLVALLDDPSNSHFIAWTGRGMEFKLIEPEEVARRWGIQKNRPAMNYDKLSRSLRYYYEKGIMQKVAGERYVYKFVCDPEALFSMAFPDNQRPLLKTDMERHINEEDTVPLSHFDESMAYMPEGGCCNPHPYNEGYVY
# Chain of HSF1 (Q00613 whole entry): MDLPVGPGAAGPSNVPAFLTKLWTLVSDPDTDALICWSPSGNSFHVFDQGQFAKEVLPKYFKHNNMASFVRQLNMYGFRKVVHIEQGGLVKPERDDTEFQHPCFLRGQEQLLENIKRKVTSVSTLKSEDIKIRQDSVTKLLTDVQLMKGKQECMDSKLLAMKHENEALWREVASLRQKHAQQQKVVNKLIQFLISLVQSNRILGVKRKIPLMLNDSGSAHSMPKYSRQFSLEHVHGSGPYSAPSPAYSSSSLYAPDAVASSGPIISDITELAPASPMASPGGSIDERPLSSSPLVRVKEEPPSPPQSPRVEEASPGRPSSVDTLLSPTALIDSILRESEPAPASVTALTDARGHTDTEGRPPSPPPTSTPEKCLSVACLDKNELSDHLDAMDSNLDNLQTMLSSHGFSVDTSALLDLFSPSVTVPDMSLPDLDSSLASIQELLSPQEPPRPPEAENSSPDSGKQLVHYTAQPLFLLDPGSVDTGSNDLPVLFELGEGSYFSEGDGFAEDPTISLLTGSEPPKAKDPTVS
# Chain of ELF4 (Q99607 whole entry): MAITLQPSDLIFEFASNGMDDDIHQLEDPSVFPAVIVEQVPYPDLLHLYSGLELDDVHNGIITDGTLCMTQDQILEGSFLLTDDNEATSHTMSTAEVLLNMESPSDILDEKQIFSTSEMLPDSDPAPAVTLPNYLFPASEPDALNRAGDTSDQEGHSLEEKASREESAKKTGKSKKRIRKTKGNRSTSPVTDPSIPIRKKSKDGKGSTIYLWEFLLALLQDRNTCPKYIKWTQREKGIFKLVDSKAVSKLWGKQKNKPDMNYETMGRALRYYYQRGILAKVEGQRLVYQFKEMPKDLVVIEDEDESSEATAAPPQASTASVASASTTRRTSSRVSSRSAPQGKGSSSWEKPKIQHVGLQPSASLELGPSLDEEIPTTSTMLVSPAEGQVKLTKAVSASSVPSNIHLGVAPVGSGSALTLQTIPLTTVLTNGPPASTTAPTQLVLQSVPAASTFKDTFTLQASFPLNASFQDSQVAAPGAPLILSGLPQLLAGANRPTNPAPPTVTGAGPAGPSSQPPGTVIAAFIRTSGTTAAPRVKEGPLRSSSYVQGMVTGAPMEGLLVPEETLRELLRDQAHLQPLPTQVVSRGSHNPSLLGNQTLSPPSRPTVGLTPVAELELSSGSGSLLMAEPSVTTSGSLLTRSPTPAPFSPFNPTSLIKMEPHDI
# Chain of ETV5 (P41161 whole entry): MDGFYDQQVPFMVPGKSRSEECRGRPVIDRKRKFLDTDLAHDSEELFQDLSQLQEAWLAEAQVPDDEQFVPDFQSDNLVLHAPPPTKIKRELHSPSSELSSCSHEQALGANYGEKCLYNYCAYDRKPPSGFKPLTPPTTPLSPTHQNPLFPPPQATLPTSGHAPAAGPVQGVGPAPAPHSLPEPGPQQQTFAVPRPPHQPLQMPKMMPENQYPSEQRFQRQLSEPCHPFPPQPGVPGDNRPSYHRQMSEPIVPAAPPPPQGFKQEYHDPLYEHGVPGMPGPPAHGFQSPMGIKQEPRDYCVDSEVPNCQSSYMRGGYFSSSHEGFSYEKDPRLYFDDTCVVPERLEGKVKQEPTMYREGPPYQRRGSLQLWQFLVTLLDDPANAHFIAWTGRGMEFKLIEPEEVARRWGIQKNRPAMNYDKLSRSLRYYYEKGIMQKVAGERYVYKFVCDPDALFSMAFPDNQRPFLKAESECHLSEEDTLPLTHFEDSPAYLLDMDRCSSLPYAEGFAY
# Chain of CRX (O43186 whole entry): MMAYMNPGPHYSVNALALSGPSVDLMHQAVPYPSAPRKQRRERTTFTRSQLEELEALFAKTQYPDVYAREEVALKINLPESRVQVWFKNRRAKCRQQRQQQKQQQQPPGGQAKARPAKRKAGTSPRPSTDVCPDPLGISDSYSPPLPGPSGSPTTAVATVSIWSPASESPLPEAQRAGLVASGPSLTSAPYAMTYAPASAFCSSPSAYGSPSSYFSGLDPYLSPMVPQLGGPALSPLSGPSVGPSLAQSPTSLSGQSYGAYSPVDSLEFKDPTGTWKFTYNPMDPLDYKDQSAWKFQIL
sequence,measurement,setting,value
AAAAAA,binding signal,FEV,"1.37 fold enrichment (6-mer frequency, TF over GST control)"
same,binding signal,ETV5,"1.35 fold enrichment (6-mer frequency, TF over GST control)"
same,binding signal,HSF1,"1.41 fold enrichment (6-mer frequency, TF over GST control)"
same,binding signal,SPIC,"1.29 fold enrichment (6-mer frequency, TF over GST control)"
same,binding signal,ELF4,"1.37 fold enrichment (6-mer frequency, TF over GST control)"
same,binding signal,ELK4,"1.23 fold enrichment (6-mer frequency, TF over GST control)"
same,binding signal,ETV2,"1.35 fold enrichment (6-mer frequency, TF over GST control)"
same,binding signal,ELF3,"1.26 fold enrichment (6-mer frequency, TF over GST control)"
same,binding signal,CRX,"1.22 fold enrichment (6-mer frequency, TF over GST control)"
same,binding signal,ETV1,"1.27 fold enrichment (6-mer frequency, TF over GST control)"
same,binding signal,ERF,"1.35 fold enrichment (6-mer frequency, TF over GST control)"
same,binding signal,ETV3L,"1.28 fold enrichment (6-mer frequency, TF over GST control)"
same,binding signal,ETS2,"1.34 fold enrichment (6-mer frequency, TF over GST control)"
same,binding signal,SPDEF,"1.21 fold enrichment (6-mer frequency, TF over GST control)"
same,binding signal,ETV7,"1.31 fold enrichment (6-mer frequency, TF over GST control)"
same,binding signal,ELF5,"1.29 fold enrichment (6-mer frequency, TF over GST control)"
same,binding signal,ETV3,"1.33 fold enrichment (6-mer frequency, TF over GST control)"
same,binding signal,ETV6,"1.35 fold enrichment (6-mer frequency, TF over GST control)"
